These results are taken from PubChem BioAssay (NCATS).

Inconclusive results are not listed. Unmarked numbers belong to inactive results. Activity calls are given as the source filed them. The call rests on the fitted dose curve; in most records, active means well fitted cell-killing curve with a large enough effect; inconclusive means small, poorly fitted or top-dose-only effect, or effect the other way; inactive means flat fitted curve, though single readings scatter.
On the % scale 0 is the no-effect control and ±100 the full control effect.

For this experiment, the system named is CAOV3. The experiment in a line: Primary qHTS to identify gynecologic anti-cancer compounds using libraries of approved drugs and bioactive compounds (AID 1345084). Further: nearly all actives have a fitted effect of over 55% in size. To be noted: Gynecologic cancer cell panel viability, ATPlite luminescence, 48 h; series mostly up to 57.5 µM; activity change, negative = cytotoxicity: at the top concentration. An excerpt: National Center for Advancing Translational Sciences [NCATS] Assay Overview: Chemotherapeutic drug responses vary from cancer to cancer and from patient to patient. These variations could be caused by a number of factors including patient genomic background, tumor mutations, tumor heterogeneity, and aspects of drug treatment. Chemotherapeutic drug resistance is also a common issue and can lead to ineffective treatment and patient death. Here we have profiled the cell killing effects of thousands of compounds to characterize the responses in three gynecological cancers, identify cancer-selective compounds, and understand the diversity of responses to these compounds from pan-cancer suppressors to single cell line selective compounds. In this assay, we screened a 7,914 compound drug library that included approved drug and bioactive compounds in six ovarian, three cervical, and […] placental cancer cell lines using the ATPlite assay for cell viability. […] The cervical cancer cell lines included HeLa, Ca Ski, and C-33 A. The placental cancer cell lines included JEG-3. HEK 293T cells were used as the control cell line to determine the selectivity index. ATPlite is a luminescence based assay reliant on the conversion of a luciferase substrate to light in the presence of ATP. As a cytotoxic compound will suppress growth and decrease the number of cells, the concentration of ATP will decrease, and less light signal will be detected in the well.
Assay Protocol Summary: 1,000 cells in 4 uL of media were dispensed into white, solid bottom 1536-well plates using a Multidrop Combi (Thermo Scientific). The Assay plates were incubated for 16 hours at 37 C with 5% CO2 in assay plates, followed by the addition of 23 nL of DMSO or drug dissolved in DMSO. Each compound was assayed in five concentrations (0.092, 0.46, 2.3, 11.5, and 57.5 uM), using the automated Wako 1536 Pin Tool workstation and incubated at 37 C with 5% CO2 48 hours. 4 uL of ATPlite, the ATP monitoring reagent, was then added to the each well of the assay plates using the Multidrop Combi reagent dispenser followed by incubation for 15 minutes at room temperature. The resulting luminescence was measured using the ViewLux plate reader.
For orientation: qHTS replaces the single test concentration by a dilution series.
Consider `COP(=S)(OC)Oc1ccc(SC)c(C)c1`, for which the “activity change, negative = cytotoxicity” value is 0.228%.
The same measure, in the same setting: then `CCC1(c2ccc(N)cc2)CCC(=O)NC1=O` (stereo not given), with 1.47%; and `COc1cc(CCN)cc(OC)c1OC`, with 7.83% [at 116 µM].
As to `C[C@]12CCC(=O)C=C1CC[C@@H]1[C@@H]2CC[C@]2(C)C(=O)CC[C@@H]12`, the “activity change, negative = cytotoxicity” value is 9.23%.
As for `O=C1c2ccccc2C(=O)c2ccccc21`, the “activity change, negative = cytotoxicity” value was 4.75% [at 25.3 µM].
Still for that read-out and setting: the value for `C#C[C@]1(O)CC[C@H]2[C@@H]3CCC4=CC(=O)CC[C@]4(C)[C@H]3CC[C@@]21C` was -5.61%; that for `Nc1ccc([As](=O)(O)O)cc1` was 12.4%; that for `C[C@]12CCC(=O)C=C1CC[C@@H]1[C@@H]2CC[C@@]2(C)[C@H]1CC[C@]2(C)O` was -23.6%.
For `CCCN(CCC)C(=O)Cc1c(-c2ccc(Cl)cc2)nc2ccc(Cl)cn12`, the “activity change, negative = cytotoxicity” value is -27.8%.
On to `CC(NC(C)(C)C)C(=O)c1cccc(Cl)c1` (stereo not given), for which the compound was called inactive.
For `C[C@]12CCC(=O)C=C1CC[C@@H]1[C@H]3CC[C@](C)(O)[C@@]3(C)CC[C@@H]12`, the “activity change, negative = cytotoxicity” value was -12% [at 116 µM].
Consider `CC1(C)C(C=C(Cl)Cl)C1C(=O)OC(C#N)c1cccc(Oc2ccccc2)c1` (stereo not given), for which the “activity change, negative = cytotoxicity” value was -1.41%.
Turning to `C=C(C)[C@H]1CN[C@H](C(=O)O)[C@H]1CC(=O)O`, the “activity change, negative = cytotoxicity” value was 11.8%.
On the same count and under the same terms, then `O=C(O)CCCc1ccc(N(CCCl)CCCl)cc1`, with 6.94%; and `CC(C)c1cccc(C(C)C)c1O`, with -12.6%; and `CN(C)CCc1c[nH]c2cccc(OP(=O)(O)O)c12`, with -3.65% [at 116 µM].
Same read-out and setting: then `CCN[C@@H](C)Cc1cccc(C(F)(F)F)c1`, with 2.18%; and `C[C@]12CC[C@H]3[C@@H](CCC4=CC(=O)CC[C@@H]43)[C@@H]1CC[C@@H]2OC(=O)CCC1CCCCC1`, with 5.76%.
With `Nc1ccccc1C(=O)O`, the “activity change, negative = cytotoxicity” value is -2.89%.
The same measure, in the same setting: the value for `CN1CCC(O)(c2ccc(F)cc2)C(C(=O)c2ccc(F)cc2)C1` (stereo not given) was 13.4%; that for `C#CC(O)(C=CCl)CC` (stereo not given) was 15.2%; that for `Oc1ccc(Cl)cc1` was -33.7%.
Same read-out and setting: then `C[C@]12CC[C@@H]3c4ccc(OC(=O)N(CCCl)CCCl)cc4CC[C@H]3[C@@H]1CC[C@@H]2OP(=O)(O)O`, with -6.73%.
Same read-out and setting: the value for `CC(C)(C)c1ccc(O)cc1` was 17.3%.
On to `COP(=S)(OC)Oc1cc(Cl)c(Cl)cc1Cl`, for which the “activity change, negative = cytotoxicity” value is 5.22%.
In the case of `NNc1ccccc1`, the “activity change, negative = cytotoxicity” value is 25.9%.
On the same count and under the same terms, then `CN1CC[C@]23c4c5ccc(O)c4O[C@H]2[C@@H](O)CC[C@H]3[C@H]1C5`, with -7.67% [at 116 µM]; and `CCCCC/C=C\C/C=C\C/C=C\C/C=C\CCCC(=O)NCC(=O)O`, with 2.14%; and `C[C@]12CC[C@H]3[C@@H](CCC4=CC(=O)CC[C@@H]43)[C@@H]1CC[C@@H]2OC(=O)CCc1ccco1`, with 3.19%.
With `ClCCN1CCCC1`, the “activity change, negative = cytotoxicity” value was -5.59%.
Turning to `O=c1c(C2CC(c3ccc(-c4ccc(Br)cc4)cc3)Cc3ccccc32)c(O)sc2ccccc12` (stereo not given), the “activity change, negative = cytotoxicity” value is -12%.
The same measure, in the same setting: then `CCCOC(=O)c1cncn1C(C)c1ccccc1` (stereo not given), with 7.42%; and `CCN[C@H](C)Cc1cccc(C(F)(F)F)c1`, with 3.15% [at 116 µM].
In the case of `Nc1nc(N)nc(NC2CC2)n1`, the “activity change, negative = cytotoxicity” value is -2.96%.
As to `NC1=NC(=O)C(c2ccccc2)O1` (stereo not given), the “activity change, negative = cytotoxicity” value is 3.01%.
The same measure, in the same setting: then `O=C(CCCN1CCC2(CC1)C(=O)NCN2c1ccccc1)c1ccc(F)cc1`, with 1.27%; and `Clc1cccc(SC2CCNCC2)n1`, with -11.5%.
As to `CCN(CCO)CCn1c(Cc2ccccc2)nc2c1c(=O)n(C)c(=O)n2C`, the “activity change, negative = cytotoxicity” value was -24%.
The same measure, in the same setting: the value for `CCOP(=S)(OCC)Oc1ccc2c(C)c(Cl)c(=O)oc2c1` was -4.67%.
For the compound `CN1C(=O)COc2c(C(=O)NC3CN4CCC3CC4)cc(Cl)cc21` (stereo not given), the “activity change, negative = cytotoxicity” value is -4.11%.
